The results in this text go back to PubChem BioAssay AID1032 (The Scripps Research Institute Molecular Screening Center, 2008).

Out of some 200,000 compounds screened, about 670 (0.34%) were called active. The entries come from a sample that favours actives as a whole. A number with no mark means an inactive call. Cut-off read from the data, not from the text of the source: active = activation above about 22%; inactive = the rest.

Peroxisome proliferator-activated receptor gamma (Homo sapiens), sequence (P37231 whole entry, looked up, the tested form may be a part): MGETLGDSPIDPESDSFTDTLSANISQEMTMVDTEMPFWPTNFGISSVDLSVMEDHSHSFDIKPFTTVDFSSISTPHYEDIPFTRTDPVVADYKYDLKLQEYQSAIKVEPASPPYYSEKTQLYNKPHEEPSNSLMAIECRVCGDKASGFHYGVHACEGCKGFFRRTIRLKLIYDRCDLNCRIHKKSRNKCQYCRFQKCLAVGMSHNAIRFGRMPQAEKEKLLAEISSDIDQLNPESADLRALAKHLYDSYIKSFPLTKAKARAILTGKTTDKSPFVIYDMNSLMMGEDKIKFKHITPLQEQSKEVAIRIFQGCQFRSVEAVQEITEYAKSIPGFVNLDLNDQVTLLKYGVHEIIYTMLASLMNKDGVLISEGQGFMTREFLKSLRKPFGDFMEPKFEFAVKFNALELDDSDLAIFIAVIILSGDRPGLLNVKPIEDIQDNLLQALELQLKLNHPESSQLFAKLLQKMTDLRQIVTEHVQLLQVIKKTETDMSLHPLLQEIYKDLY

The assay addresses Peroxisome proliferator-activated receptor gamma (Homo sapiens) (UniProt P37231). Put plainly: compounds enhancing SRC-2 coactivator binding to PPARgamma – biochemical, HTS, primary screen (AID 1032).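 Note: 0% = vehicle and 100% = reference agonist.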 The note with it: PPARgamma LBD-SRC-2 recruitment, at 8 µM, active compounds read high.
Consider `CC1=NCCN1S(=O)(=O)c1cccc([N+](=O)[O-])c1`, for which the activation was 0.1%.

In the case of `CN(C)c1ccc(/C=N/N(Cc2ccccc2)c2ccccc2)cc1`, the activation was 11.9%.

Regarding `Cc1cccc2cc(CN(Cc3ccc4c(c3)OCO4)Cc3nnnn3C3CCCC3)c(=O)[nH]c12`, the activation is 27.4% (active).

Consider `CCN(CC)N=Nc1cccc(NC(C)=O)c1`, for which the activation is 6.74%.

As for `Cc1cccc2cc(C#N)c(N3CCCC3)nc12`, the activation is -7.68%.

For `O=C(Nc1ccc(Cl)cc1)C1c2cccc[n+]2CC(=O)N1Cc1ccc2c(c1)OCO2` (centres undefined), the activation was -2.95%.

For the molecule `NC(=O)COc1ccc(C23CC4CC(CC(C4)C2)C3)cc1`, the activation was 13.6%.

Consider `COc1cccc(/C=C2\SC(=N)N(c3ccc(F)cc3)C2=O)c1`, for which the activation was 3.36%.

Turning to `CCOC(=O)/C=c1\s/c(=C\c2ccc(C#N)cc2)c(=O)n1CC(=O)Nc1cccc(C)c1C`, the activation was 2.46%.

Take `COCCNC(=O)c1ccc(N2CCC3(CC2)OCCO3)c([N+](=O)[O-])c1`: the activation was -6.47%.

Turning to `Cc1cccc(NC(=O)Cn2c(=O)n(Cc3ccccc3)c(=O)c3c(C)c(C)sc32)c1`, the activation was 3.34%.

On to `COc1cc(C(=S)N2CCOCC2)ccc1O`, for which the activation is 5.98%.

`Cn1c(=O)cc(SCC(=O)N2CCN(C(=O)c3ccco3)CC2)c2ccccc21`: the activation is 40.5% (active).

On to `CN1CCC(=NNC(=O)CN(c2cccc(Cl)c2)S(C)(=O)=O)CC1`, for which the activation was 10.8%.

Consider `CC(C)CN1CCNC(=O)C1CC(=O)N(C)CC1CCOCC1` (centres undefined), for which the activation was -4.08%.

With `Cc1ccc(-c2csc(SCC(=O)Nc3cc(C)on3)n2)cc1`, the activation was -2.51%.

Turning to `COc1cccc2c1OCC(CN1CCN(C3CCCCC3)C(CCO)C1)=C2` (centres undefined), the activation was 1.05%.

As to `Oc1ccccc1N1CCN(C(=S)NCc2ccccc2)CC1`, the activation is 6.1%.

In the case of `CCOC(=O)C1CCN(C(=O)Cn2cc(C#N)c3ccccc32)CC1`, the activation was 3.64%.

Regarding `CCc1c(-c2ccccc2)nc(N)c(C#N)c1-c1cccs1`, the activation is 23.2% (active).

Take `COC(=O)c1[nH]c2ccccc2c1NS(=O)(=O)c1ccc(OC)cc1OC`: the activation was 13.7%.

Regarding `c1ccc(CSc2ncnc3c2sc2nc(N4CCOCC4)c4c(c23)CCCC4)cc1`, the activation was 96% (active).

For `CC1=NNC(=O)C1CCC(=O)N/N=C\c1ccc(Cl)c(Cl)c1` (centres undefined), the activation is 6.93%.

For `O=C(Nc1ccccc1F)c1ccc(Cn2cc(Br)cn2)cc1`, the activation was -1.02%.
